Assay [1] in a line: qHTS assay to identify small molecule agonists of the RXR signaling pathway - cell viability counter screen (AID 1159529). Also: nearly all actives have a fitted effect of over 50% in size. Also: potency is read from the fitted curve at half-maximal effect. An outline of the steps: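 HEK 293T RXRa-bla cells, 2% CS-FBS; 5 h settle; cpd 16 h 37 C, 5% CO2; CellTiter-Glo 30 min RT, luminescence. Tetraoctyl ammonium bromide as positive control.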
Assay [2] in a line: qHTS assay to identify small molecule antagonists of the retinoid acid receptor (RAR) signaling pathway - cell viability counter screen (AID 1159551). Also: nearly all actives have a fitted effect of over 35% in size. Also: potency is read from the fitted curve at half-maximal effect. In a few lines:
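C3RL4 RARE-luciferase cells, 1,000/well, incubated overnight, then dosed with compound plus 1 uM retinol (final). After 6 hr at 37 C, viability read by CellTiter-Glo ATP luminescence following 30 min at room temperature.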
On the technique in general: qHTS replaces the single test concentration by a dilution series.

Assay [3] is described as follows: qHTS assay to identify small molecule antagonists of the retinoic acid receptor (RAR) signaling pathway (AID 1159552; also: nearly all actives have a fitted effect of over 50% in size; also: potency is read from the fitted curve at half-maximal effect). In a few lines:
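Cells of the C3RL4 line were seeded, incubated overnight, then dosed with compounds in DMSO followed immediately by retinol (1 uM final). Six hours later luciferase detection reagent went in; signal was measured after 30 min at RT.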

Assay [4] concerns the target Retinoic acid receptor RXR-alpha (Homo sapiens) (UniProt P19793). Put plainly: qHTS assay to identify small molecule agonists of the RXR signaling pathway (AID 1159527; calls by dose curve; also: nearly all actives have a fitted effect of over 35% in size). In a few lines: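 Read-out: beta-lactamase FRET ratio (405 nm excitation, 460 and 530 nm emission) after 2 hr substrate loading at room temperature. Cells were RXR-alpha-UAS-bla HEK 293T treated with compounds for 16 hr in 2% charcoal-stripped FBS medium.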

Assay [5] in a line: qHTS assay to identify small molecule agonists of the retinoic acid receptor (RAR) signaling pathway (AID 1159553). Also: potency is read from the fitted curve at half-maximal effect. An outline of the steps:
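C3RL4 RARE-luciferase cells were seeded at 1,000/well and grown overnight at 37 C, then exposed to compounds for 6 hr at 37 C, 5% CO2. Luciferase reagent was added and luminescence was read after 30 min at room temperature.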

Assay [6] in a line: qHTS assay to identify small molecule antagonists of the estrogen related receptor (ERR) signaling pathway - cell viability counter screen (AID 1224818). Also: series mostly up to about 46 µM. In a few lines: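 ERR cells, 2,000 per well, compound added after 6 h and incubated 17.5 h at 37 C. Viability read by CellTiter-Fluor fluorescence after a further 30 min at 37 C.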
Assay [7] can be described thus: qHTS assay to identify small molecule antagonists of the estrogen related receptor (ERR) signaling pathway (AID 1224819;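 also: luminescence from an ERR-driven luciferase reporter measured with One-Glo reagent; series mostly up to about 46 µM; nearly all actives have a fitted effect of over 50% in size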). An outline of the steps:
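ERR reporter cell line (NTP) plated at 2,000 cells/well, settled 6 h at 37C/5% CO2, then exposed to LOPAC compounds for 18 h at 37C. One-Glo luciferase luminescence read after 30 min at room temperature.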

The nature of assay [8]: qHTS assay to identify small molecule agonists of the estrogen related receptor (ERR) signaling pathway (AID 1224820). In a few lines: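 Cells: ERR line from NTP, 2,000/well. Pre-incubation 6 h, 37 C/5% CO2. Compound (DMSO) pin transfer, 18 h 37 C. One-Glo, 30 min RT, luminescence.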
Assay [9] deals with estrogen-related receptor alpha (ERRalpha) with PGC-1alpha coactivator, human. Put plainly: qHTS assay to identify small molecule antagonists of the estrogen related receptor signaling pathway with the pleiotropic PPARgamma coactivator (PGC) (AID 1224821; calls by dose curve;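 also: series mostly up to about 46 µM; lower luminescence signal means antagonism of PGC/ERR signalling; nearly all actives have a fitted effect of over 50% in size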). In a few lines:
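Luminescent read-out (One-Glo, 30 min at room temperature) following 18 h treatment of PGC/ERR cells at 37 C with compounds delivered in DMSO. Cells had settled 6 h at 37 C/5% CO2 before dosing.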

Assay [10] can be described thus: qHTS assay to identify small molecule antagonists of the estrogen related receptor signaling pathway with the pleiotropic PPARgamma coactivator (PGC) cell viability counter screen (AID 1224822; also: series mostly up to about 46 µM). In a few lines:
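PGC/ERR cells rested 6 h, then compound-treated 17.5 h at 37 C. CellTiter-Fluor added for 30 min at 37 C, viability measured by fluorescence intensity.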

Records with an inconclusive call do not appear. Activity calls are given as the source filed them. Unless noted, calls follow the shape of the dose curve; as a rule, active = well fitted curve in the direction sought with a large enough effect in the repeat runs; inconclusive = weak or mixed curves; inactive = no such curve, though single readings can be large; an effect the other way counts as inactive or inconclusive.

Chain of Retinoic acid receptor RXR-alpha (Homo sapiens) (P19793 whole entry, looked up): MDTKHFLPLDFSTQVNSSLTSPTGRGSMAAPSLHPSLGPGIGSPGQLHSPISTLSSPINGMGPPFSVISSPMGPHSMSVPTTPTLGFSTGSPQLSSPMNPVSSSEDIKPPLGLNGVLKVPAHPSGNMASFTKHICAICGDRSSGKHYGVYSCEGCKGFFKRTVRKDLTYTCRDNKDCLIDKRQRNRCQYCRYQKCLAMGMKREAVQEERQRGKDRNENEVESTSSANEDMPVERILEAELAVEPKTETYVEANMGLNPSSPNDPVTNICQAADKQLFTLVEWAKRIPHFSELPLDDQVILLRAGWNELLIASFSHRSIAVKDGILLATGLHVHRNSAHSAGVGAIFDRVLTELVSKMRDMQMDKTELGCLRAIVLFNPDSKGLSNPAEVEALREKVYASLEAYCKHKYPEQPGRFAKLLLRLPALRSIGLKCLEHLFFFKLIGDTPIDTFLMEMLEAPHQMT

As to `CC1=C2[C@@H]([C@H](C)CC[C@H]2/C=C(\C)C(=O)O)[C@H](O)C1`, the Potency entry in assay [1] and in assay [2] was “inactive” throughout.
With `COc1ccc(-c2cc(C(F)F)nn2-c2ccc(S(N)(=O)=O)cc2)cc1F`, the Potency result in assay [1] was “inactive”.
Take `O=C(O)CCCc1c[nH]c2ccccc12`: the Potency entry in assay [1] and in assay [2] was “inactive” each time.
`COC(=O)Nc1nc2ccc(C(=O)C3CC3)cc2[nH]1`: the Potency entry in assay [1], in [2] and in assay [3] was “inactive” throughout.
`Nc1ccc(N=Nc2ccc(N)cc2)cc1`: the Potency entry in assay [4], in assay [2] and in [3] was “inactive” in each case. Also, the Potency in assay [5] is 0.863 µM (active).
As for `CC(=O)N[C@@H](Cc1ccc(O)cc1)C(=O)O`, the Potency entry in assay [4], in [2], in assay [3] and in assay [5] was “inactive” throughout.
Consider `CC12CC3CC(C)(C1)CC(N)(C3)C2`, for which the Potency entry in assay [4], in assay [2], in [5], in assay [7] and in [9] was “inactive” in each case. Moreover, the outcome in assay [6], in [8] and in assay [10] was inactive.
Regarding `Cc1cccc(C)c1NC(=O)c1cc(S(N)(=O)=O)c(Cl)cc1O`, the Potency entry in assay [1], in assay [2] and in assay [3] was “inactive” in each case.
Turning to `CNS(=O)(=O)c1cc(C(=O)N2CCC(CCN3C4CCC3CC(n3c(C)nc5ccccc53)C4)(c3cccc(F)c3)CC2)c(Cl)cc1F` (stereo not drawn), the Potency in assay [1] is 6.16 µM (active). Further, in assay [2], the Potency entry is “inactive”.
As to `COC(OC)OC`, the Potency entry in assay [1], in assay [2] and in [3] was “inactive” each time.
Regarding `CC(C)(C)CCCCCCOC(=O)c1ccccc1C(=O)OCCCCCCC(C)(C)C`, the Potency result in [1] and in assay [2] was “inactive” throughout.
For `COc1cc(OC)c2ccc(=O)oc2c1`, the Potency result in assay [1] and in assay [2] was “inactive” in each case.
As to `COC(=O)c1sccc1S(N)(=O)=O`, the Potency entry in assay [4], in [2], in assay [3] and in [5] was “inactive” in each case.
Take `O=CNNC=O`: the Potency result in assay [1] and in assay [2] was “inactive” each time.
For `O=C(O)c1ccc(O)cc1O`, the Potency result in assay [1], in [2] and in [3] was “inactive” in each case.
`CC(=O)OCCC(C)CC(C)(C)C` (stereo not drawn): the Potency result in [1] and in assay [2] was “inactive” in each case.
Take `COc1ccc(C(=O)NCc2ccc(OCCN(C)C)cc2)cc1OC`: the Potency result in [1] and in assay [2] was “inactive” throughout.
On to `CCN(Cc1cccc(S(=O)(=O)O)c1)c1ccc(C(=C2C=CC(=[N+](CC)Cc3cccc(S(=O)(=O)O)c3)C=C2)c2ccccc2S(=O)(=O)[O-])cc1`, for which the Potency entry in assay [1] is “inactive”. Moreover, the figures for the Potency in assay [2] and in assay [3] were 15.4 µM (active) and 13.7 µM (active), respectively.
Regarding `CC(C)COC(=O)COc1cc(Cl)c(Cl)cc1Cl`, the Potency result in assay [4], in assay [2], in assay [3] and in assay [5] was “inactive” each time.
`O=C(O)CCS`: the Potency entry in assay [4], in assay [2], in assay [3] and in [5] was “inactive” in each case.
With `CCN(CC)C(=O)/C(C#N)=C/c1cc(O)c(O)c([N+](=O)[O-])c1`, the Potency result in [1], in assay [2] and in [3] was “inactive” each time.
As to `CC(C)c1ccc(C#N)cc1`, the Potency result in [1], in [2] and in [3] was “inactive” each time.
For `CC[C@@H](CO)NCCN[C@@H](CC)CO`, the Potency result in assay [4], in assay [2], in assay [3] and in [5] was “inactive” in each case.
Consider `O=C(O)c1cccc(C[C@@H]2COc3ccc(OCc4nc5cc(F)ccc5s4)cc3[C@@H]2O)c1`, for which the Potency result in [1] and in assay [2] was “inactive” each time.
Regarding `CCN(CC)CCOc1ccccc1C(=O)CCc1ccccc1`, in assay [1], the Potency is 9.52 µM (active). For the same compound, the Potency result in assay [2] and in [3] was “inactive” each time.
`CCCCCCCCCCCCCOS(=O)(=O)O`: in [1], the Potency is 24.5 µM (active). Besides, in assay [2], the Potency entry was “inactive”.
Consider `C=CC(=O)NC(C)C`, for which the Potency result in assay [1] and in assay [2] was “inactive” in each case.
Take `C1=CCC2CC=CC2C1` (stereo not drawn): the Potency entry in [1] and in assay [2] was “inactive” throughout.
Turning to `CC(C)(O)CCc1ccccc1`, the Potency result in [4], in [2], in assay [3] and in assay [5] was “inactive” in each case.
Consider `BrC(Br)C(Br)Br`, for which the Potency result in assay [4], in [2], in assay [3] and in [5] was “inactive” each time.
`OCC(CO)n1cnc(-c2ccc(F)cc2)c1-c1ccnc(Oc2ccccc2)n1`: the Potency entry in [1] and in assay [2] was “inactive” each time.
For the compound `CC(CN(CCN(CC(C)OCCO)CC(C)OCCO)CC(C)OCCO)OCCO` (stereo not drawn), the Potency entry in assay [4], in assay [2], in [3] and in assay [5] was “inactive” in each case.
Consider `O=NN(CCCl)C(=O)NCCCl`, for which the Potency entry in assay [7] and in [9] was “inactive” in each case. For the same compound, the result in assay [8] was inactive.

Source of the values: PubChem BioAssay (Tox21).
